# Target: C11orf53
# Assay: pooled miR-30 sensor sort-seq; sequence = guide strand
# Conditions: shRNA
# Note: reference of the scale not given here.
row,Sequence,sensor-assay potency score (higher = more potent)
1,TTACTGTTGTGGAAGTCTGAGT,-0.608
2,TCAGATAAGAAAGATCTTCTGA,0.556
3,TCTGACACCGTAGTAACCTGAC,0.0785
4,TCGTCCACTAACAAAGAGCAGC,-0.909
5,TTCTGACACCGTAGTAACCTGA,-0.43
6,TTTACTGTTGTGGAAGTCTGAG,-0.231
7,TAAATAGGAAGTGAGCTGGGTC,0.00724
8,TATTCTGAAAATCCAGTCCTGA,-0.0201
9,TTTGACACCGTCATGAAAGGGG,0.41
10,TAGGTCATTTGACACCGTCATG,-1.72
11,TGACACACCTAAAACAATCTTT,0.469
12,TTATTCTGAAAATCCAGTCCTG,0.403

# Target: C11orf54
# Assay: as above
# Conditions: shRNA
row,Sequence,sensor-assay potency score (higher = more potent)
1,TGGAGTAGTGTCATAATGGTAG,-0.457
2,TTATTCACTTCTTCATCAGAGT,-0.552
3,TTTCTCACTGTATTTCTCCAGT,-0.237
4,TAAACTCAGAATTGAACCCGAG,0.00773
5,TTCTTCATCAGAGTTCAAGGGG,0.466
6,ATAAACTCAGAATTGAACCCGA,0.903
7,TTTTATTCAGATCATAAACTTT,-0.546
8,TCTGAAATGGACCTGCTCCTGC,-0.481
9,ATAAGTAAGGCACACCTCCAAC,-1.21
10,TTTCATTTCATAAAAATGCAAC,-0.462
11,TATTCCACTATATCTGGAGTAG,-0.318

# From the OligoGym collection
